Screens: PubChem BioAssay, Broad Institute
Tgondii IFNg – inhibitors of Toxoplasma gondii growth with IFN-gamma; Toxoplasma gondii growth in IFN-gamma-treated host cells; stronger effect = lower value; 69,000 compounds, 3.8% hits; activity change, negative = inhibition, % (test concentration not listed); AID 1259416; in the data active means activity change below about -70%, passing the limit was not always enough;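 further: host cells are HeLa cells infected with Toxoplasma gondii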
Numbers without * were called inactive; i = inactive; ! = not active in a repeat. The full list was thinned out, with hits kept by preference.

SMILES	Tgondii IFNg
CN1CCCN(C(=S)NCCCN2CCOCC2)CC1	32.7
CC(=O)c1ccc2c(c1)N(CCCN1CCN(CCO)CC1)c1ccccc1S2	28.5
CN(C)C(=O)N1CCO[C@@H]2[C@H]1CC[C@H]2OCC1CCOCC1	-72.5*
COc1ccc2[nH]cc(CCNc3ccc(S(=O)(=O)C4CCCCC4)nn3)c2c1	45.4
Fc1cccc(CSc2nc(Nc3ccc4c(c3)OCO4)c3ccccc3n2)c1	-48.4
O=C(CCN1Cc2ccccc2C1=O)Nc1cnn(Cc2ccc(F)cc2)c1	-15.5
O=C(NCCc1csc(-c2cccc(F)c2)n1)C(=O)Nc1ccccc1	-34.0
O=C(c1ccc2cccnc2c1O)N1CCCC(CCc2ccc(F)cc2)C1 (configuration not stated)	-80.8*
Cc1ccc(-c2nc(Cn3nnc(C(=O)NCc4cccnc4)c3C)c(C)o2)cc1	-12.5
CC(C)c1ccc(NC(=O)Cn2c(=O)cc(C(=O)N3CCOCC3)c3ccccc32)cc1	-4.1
Cc1cn([C@H]2O[C@@H](CO)[C@H](O)[C@@H]2F)c(=O)[nH]c1=O	18.0
NC(N)=NCCNS(=O)(=O)c1cccc2cnccc12	-48.8
Cc1c(-c2ccccc2)nnn1-c1cc(Cl)cc(Cl)c1	52.5
COc1ccc(-c2nc(CCNC(=O)c3cccc(Cl)c3)cs2)cc1	-14.4
O=C1NCCN1CCNS(=O)(=O)c1ccc(S(=O)(=O)c2ccccc2)s1	53.6
Cc1ccc(Nc2nc(N)nc(CN3CCc4ccccc4C3)n2)cc1	-98.5*
COCC1c2nnn(C)c2CCN1C(=O)Cc1cccc(F)c1 (configuration not stated)	3.8
CCn1nc(C(=O)O)c2c1CCC(NCc1cn3nc(C)sc3n1)C2 (configuration not stated)	9.4
COC(=O)[C@@H]1C[C@@H](NC(=O)NCCc2ccc(F)cc2)CN1C	4.4
CCOCC(=O)N1CCCn2nnc(COc3cccnc3)c2C1	50.2
O=C(Cc1cccnc1)N1CC(=O)N2[C@H](CO)[C@H](c3ccc(/C=C/c4ccccc4)cc3)[C@@H]2C1	1.3
Cc1ccc(-c2nc(Cn3nnc(C(=O)Nc4cccc(Cl)c4C)c3C)c(C)o2)cc1	-63.6
COCCN1C(=O)CCc2cc(NS(=O)(=O)c3ccccc3C)ccc21	-17.0
Cc1cccc(-n2cc(CN(C)Cc3cccnc3)c(-c3cccc(F)c3)n2)c1	21.3
Cc1ccsc1[C@@H]1CCN(Cc2ccc(CN(C)S(C)(=O)=O)o2)C[C@H]1O	-6.2
SMILES	Tgondii IFNg
CC(C)N=c1cc2n(-c3ccc(Cl)cc3)c3ccccc3nc-2cc1Nc1ccc(Cl)cc1	-71.4*!
CC(C)Cc1c(-c2ccccc2)ncn1CCN	3.5
O=C(Nc1ccc(CN2CCOCC2)cc1)c1cc2ccccc2o1	i
O=C(Oc1ccc(Cl)cc1)c1cscc1Sc1ccc(Cl)cc1	-101.4*
CN(Cc1ccco1)CC1CN(S(C)(=O)=O)Cc2nccn2C1 (configuration not stated)	9.1
COC(=O)CCC(=O)N1CCc2c([nH]c3ccccc23)C1c1ccc(SC)cc1 (configuration not stated)	56.6
CN(C)CCNC(=O)c1cc(-c2ccn(-c3ccccc3)n2)n2ccccc12	-106.0*
Cc1ccc(O[C@H]2C[C@H]3CN(Cc4nccn4C)CCN3C2)cc1	-4.3
Cc1[nH]c2ccc(CNC(=O)c3cnc4c(c3)nnn4C)cc2c1C	17.0
COc1cccc(-c2ccc3c(c2)O[C@@H](CN(C)Cc2cccnc2)[C@@H](C)CN([C@H](C)CO)S3(=O)=O)c1	30.3
Cc1ncc(C(=O)NCCCc2c(C)n[nH]c2C)c(C)n1	0.1
Cc1ccc(C)c(N2CCN(c3nc(-c4ccc(Cl)cc4)nc4ccccc34)CC2)c1	-12.5
O=C(c1ccccn1)N1C[C@H]2[C@@H](c3ccccc31)[C@H](CO)N2C(=O)C1CCCCC1	1.6
NC(=O)N1Cc2nccn2CC(COc2cccnc2)C1 (configuration not stated)	-100.4*
COc1cc(CN(Cc2ccccc2)CC2CCCO2)cc(OC)c1OC (configuration not stated)	1.4
O=C(c1cn[nH]c1-n1cnnn1)N1CCCC(CCc2ccc(F)cc2)C1 (configuration not stated)	-13.0
c1cncc(CN2CCCC(n3cc(-c4ccc5c(c4)OCCO5)nn3)C2)c1 (configuration not stated)	-8.7
COc1cc(C(=O)ON=C2C3CC4CC(C3)CC2C4)cc(OC)c1OC	-106.0*
O=C(c1ccccc1)N1CCO[C@@H]2[C@H]1CC[C@H]2OCC1CCOCC1	-44.0
Cc1cc(NC(=O)CCC2CCCCC2)n(-c2ncnc3c2cnn3-c2ccc(F)cc2)n1	-4.7
CCCC1COCCN1Cc1ncc[nH]1 (configuration not stated)	-2.4
Cc1ccc(N2C(=O)CC(Sc3ccccn3)C2=O)cc1 (configuration not stated)	-11.5
N#Cc1ccc(N2CCC3(CC2)CC(Oc2cccnc2)CO3)cc1 (configuration not stated)	-51.1
Cc1ccc(NC(=O)C(=O)NCCc2csc(-c3ccc(F)cc3)n2)cc1	46.6
Nc1nc(NCC2CCC(CNS(=O)(=O)c3cccc4ccccc34)CC2)nc2ccccc12 (configuration not stated)	-76.7*!
SMILES	Tgondii IFNg
CSc1nsc(NC(=O)OCc2ccc(Cl)cc2)n1	12.3
CN1CC2(CCCN(C(=O)c3cccc4c3NCCC4)CC2)OC1=O (configuration not stated)	9.8
Cc1nc(-c2ccc(F)cc2)sc1CCNC(=O)C(=O)Nc1ccc2c(c1)OCO2	-72.0*
CCCNC(=O)N(C)C[C@@H]1Oc2cc(C#C[C@@H](C)O)ccc2S(=O)(=O)N([C@H](C)CO)C[C@H]1C	-37.7
COCCn1c(=S)[nH]c2cc(C(=O)N3CCC(O)(c4cccc(C(F)(F)F)c4)CC3)ccc2c1=O	-19.6
CCn1c(-c2cc(NC(=O)c3cnccn3)n[nH]2)cc2c(OC)cccc21	144.5
CC(C)CC(=O)N1CCC2(CC1)NC(=O)[C@@H]1CN(c3ncccn3)C[C@H]12	-3.7
CC(C)Cn1c(CN(C)Cc2ncc[nH]2)nc2ccccc21	-83.7*
CCC(C(=O)NCc1ccccn1)n1c2ccccc2c2cnn(C)c(=O)c21 (configuration not stated)	10.8
O=C(N1CCC(n2cnc3cccnc32)CC1)N1c2ccccc2Sc2ccccc21	-11.3
CCOCCn1nc(C)cc1C(=O)N1CCOC(c2ccc(F)cc2)C1 (configuration not stated)	-1.9
COc1ccc2[nH]cc(CCN3CC(O)=C(c4nc5ccccc5s4)C3=N)c2c1	3.5
Cn1c(NC(=O)CN2CCc3[nH]c4c(Cl)cccc4c3C2)cc(=O)n(C)c1=O	4.9
O=c1[nH]c(NC2CCN(Cc3nnnn3Cc3ccccc3)CC2)nc2c1CCCC2	-15.7
COc1ccc(-n2ncc(NC(=O)Nc3ccc(OC(F)(F)F)cc3)c2C)cc1	33.3
CC(C)(C)NC(=O)Cn1ncc2c(N3CCN(c4ccccn4)CC3)ncnc21	18.6
C=CCNC(=O)c1ccc(-c2cccc([N+](=O)[O-])c2)o1	66.9
CC1COC2(CCN(c3ccc(C#N)cc3)CC2)C1 (configuration not stated)	-90.1*
CCN1CCOCC12CCN(c1ccc(C#N)cc1)CC2	13.2
Cc1c(S(=O)(=O)N2CCC(O)(Cn3ccc4ccncc43)CC2)cnn1C(F)F	5.1
COCCN1C(=O)CCc2cc(NS(=O)(=O)c3ccc(CC(C)C)cc3)ccc21	-78.8*
COC(=O)C1(C)CCN(c2nc(-c3cccnc3)nc3c2cnn3C)CC1	-40.6
CSc1ccc(C2c3[nH]c4ccccc4c3CCN2C(=O)CCC2CCCC2)cc1 (configuration not stated)	-121.5*
CCS(=O)(=O)N1CCC2(CCC2NC(=O)c2cnccn2)CC1 (configuration not stated)	5.6
O=C(Cc1c[nH]c2ccccc12)NCC1CCN(c2cc(-c3ccncc3)[nH]n2)CC1	159.1
